Results published in the supplement of paper PMC8728848.
The full list was thinned out, with the strongest signals kept by preference.

What was measured:
Test in all cases: glycan array binding signal (z-score within array); higher = stronger binding
Settings in all cases: glycan notation: IUPAC condensed, linker removed
[1] = molecular target: Fuc(a1-2)Gal(b1-3)GlcNAc6S
Outline: (§1)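 Negative Z-scores can be read as non-binding. The Z-score is calculated within each array and then averaged across arrays of one protein sequence at different concentrations or buffers and across linkers. Arrays, 3228 in all, were curated from the Consortium for Functional Glycomics database and kept only where the protein sequence was available.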

[2] = molecular target: Fuc(a1-2)Gal(b1-3)[Fuc(a1-4)]GlcNAc(b1-2)Man(a1-3)[Fuc(a1-2)Gal(b1-3)[Fuc(a1-4)]GlcNAc(b1-2)Man(a1-6)]Man(b1-4)GlcNAc(b1-4)[Fuc(a1-6)]GlcNAc(b1-4)[Fuc(a1-6)]GlcNAc
Outline: as §1

[3] = molecular target: Fuc(a1-2)Gal(b1-4)Glc
Outline: as §1

[4] = molecular target: Fuc(a1-2)Gal(b1-4)GlcNAc
Outline: as §1

[5] = molecular target: Fuc(a1-2)Gal(b1-4)[Fuc(a1-3)]GlcNAc
Outline: as §1

[6] = molecular target: Fuc(a1-2)Gal6S(b1-4)GlcNAc
Outline: as §1

[7] = molecular target: Fuc(a1-2)[Gal(a1-3)]Gal(b1-3)GlcNAc
Outline: as §1

[8] = molecular target: Fuc(a1-2)[Gal(a1-3)]Gal(b1-4)[Fuc(a1-3)]GlcNAc
Outline: as §1

[9] = molecular target: Fuc(a1-2)[GalNAc(a1-3)]Gal(b1-3)GlcNAc
Outline: as §1

[10] = molecular target: Fuc(a1-2)[GalNAc(a1-3)]Gal(b1-3)GlcNAc(b1-2)Man(a1-3)[Fuc(a1-2)[GalNAc(a1-3)]Gal(b1-3)GlcNAc(b1-2)Man(a1-6)]Man(b1-4)GlcNAc(b1-4)GlcNAc
Outline: as §1

[11] = molecular target: Fuc(a1-2)[GalNAc(a1-3)]Gal(b1-4)Glc
Outline: as §1

[12] = molecular target: Fuc(a1-2)[GalNAc(a1-3)]Gal(b1-4)GlcNAc
Outline: as §1

[13] = molecular target: Fuc(a1-2)[GalNAc(a1-3)]Gal(b1-4)GlcNAc(b1-2)Man
Outline: as §1

[14] = molecular target: Fuc(a1-2)[GalNAc(a1-3)]Gal(b1-4)GlcNAc(b1-2)Man(a1-3)[Fuc(a1-2)[GalNAc(a1-3)]Gal(b1-4)GlcNAc(b1-2)Man(a1-6)]Man(b1-4)GlcNAc(b1-4)GlcNAc
Outline: as §1

[15] = molecular target: Fuc(a1-2)[GalNAc(a1-3)]Gal(b1-4)GlcNAc(b1-3)Gal(b1-4)GlcNAc
Outline: as §1

[16] = molecular target: Fuc(a1-2)[GalNAc(a1-3)]Gal(b1-4)GlcNAc(b1-3)Gal(b1-4)GlcNAc(b1-3)Gal(b1-4)GlcNAc
Outline: as §1

[17] = molecular target: Fuc(a1-3)[Gal(b1-4)]GlcNAc(b1-6)GalNAc
Outline: as §1

[18] = molecular target: Gal(a1-3)Gal(b1-4)[Fuc(a1-3)]GlcNAc
Outline: as §1

[19] = molecular target: Gal(b1-3)GalNAc(a1-3)[Fuc(a1-2)]Gal(b1-4)Glc
Outline: as §1

[20] = molecular target: Gal(b1-3)GalNAc(a1-3)[Fuc(a1-2)]Gal(b1-4)GlcNAc
Outline: as §1

[21] = molecular target: Gal(b1-3)GlcNAc
Outline: as §1

[22] = molecular target: Gal(b1-3)GlcNAc(b1-2)Man(a1-3)[Gal(b1-3)GlcNAc(b1-2)Man(a1-6)]Man(b1-4)GlcNAc(b1-4)GlcNAc
Outline: as §1

[23] = molecular target: Gal(b1-3)[GlcNAc(b1-6)]GalNAc
Outline: as §1

[24] = molecular target: Gal(b1-3)[Neu5Ac(a2-6)]GlcNAc(b1-6)Gal(b1-4)Glc
Outline: as §1

[25] = molecular target: Gal(b1-4)GalNAc(a1-3)[Fuc(a1-2)]Gal(b1-4)GlcNAc
Outline: as §1

[26] = molecular target: Gal(b1-4)GlcNAc(b1-2)Man
Outline: as §1

[27] = molecular target: Gal(b1-4)GlcNAc(b1-3)Gal(b1-4)GlcNAc(b1-3)Gal(b1-4)GlcNAc
Outline: as §1

[28] = molecular target: Gal(b1-4)GlcNAc(b1-3)Gal(b1-4)GlcNAc(b1-3)Gal(b1-4)GlcNAc(b1-3)Gal(b1-4)GlcNAc(b1-2)[Gal(b1-4)GlcNAc(b1-3)Gal(b1-4)GlcNAc(b1-3)Gal(b1-4)GlcNAc(b1-3)Gal(b1-4)GlcNAc(b1-6)]Man(a1-6)[Gal(b1-4)GlcNAc(b1-3)Gal(b1-4)GlcNAc(b1-3)Gal(b1-4)GlcNAc(b1-3)Gal(b1-4)GlcNAc(b1-2)Man(a1-3)]Man(b1-4)GlcNAc(b1-4)[Fuc(a1-6)]GlcNAc
Outline: as §1

[29] = molecular target: Gal3S(b1-4)[Fuc(a1-3)]Glc6S
Outline: as §1

[30] = molecular target: GalNAc(b1-3)GlcNAc
Outline: as §1

[31] = molecular target: Glc(a1-4)Glc
Outline: as §1

[32] = molecular target: GlcA(b1-3)Gal
Outline: as §1

[33] = molecular target: GlcNAc(b1-2)Man(a1-3)[GlcNAc(b1-4)][GlcNAc(b1-2)Man(a1-6)]Man(b1-4)GlcNAc(b1-4)[Fuc(a1-6)]GlcNAc
Outline: as §1

[34] = molecular target: GlcNAc(b1-2)[GlcNAc(b1-4)]Man(a1-3)[GlcNAc(b1-4)][GlcNAc(b1-2)[GlcNAc(b1-6)]Man(a1-6)]Man(b1-4)GlcNAc(b1-4)GlcNAc
Outline: as §1

[35] = molecular target: GlcNAc(b1-3)Gal(b1-4)GlcNAc(b1-3)Gal(b1-4)GlcNAc(b1-3)Gal(b1-4)GlcNAc(b1-2)[GlcNAc(b1-3)Gal(b1-4)GlcNAc(b1-3)Gal(b1-4)GlcNAc(b1-3)Gal(b1-4)GlcNAc(b1-6)]Man(a1-6)[GlcNAc(b1-3)Gal(b1-4)GlcNAc(b1-3)Gal(b1-4)GlcNAc(b1-3)Gal(b1-4)GlcNAc(b1-2)Man(a1-3)]Man(b1-4)GlcNAc(b1-4)[Fuc(a1-6)]GlcNAc
Outline: as §1

[36] = molecular target: GlcNAc(b1-3)Gal(b1-4)GlcNAc(b1-3)[GlcNAc(b1-3)Gal(b1-4)GlcNAc(b1-3)]GalNAc
Outline: as §1

[37] = molecular target: GlcNAc(b1-3)Gal(b1-4)GlcNAc(b1-6)[Gal(b1-3)]GalNAc
Outline: as §1

[38] = molecular target: GlcNAc(b1-3)Man
Outline: as §1

[39] = molecular target: GlcNAc(b1-4)GlcNAc(b1-4)GlcNAc
Outline: as §1

[40] = molecular target: Kdn(a2-6)Gal(b1-4)GlcNAc
Outline: as §1

[41] = molecular target: Neu5Ac(a2-3)Gal(b1-3)GlcNAc(b1-3)Gal(b1-3)GlcNAc
Outline: as §1

[42] = molecular target: Neu5Ac(a2-3)Gal(b1-3)GlcNAc(b1-3)Gal(b1-4)GlcNAc
Outline: as §1

[43] = molecular target: Neu5Ac(a2-3)Gal(b1-3)[Fuc(a1-4)]GlcNAc(b1-3)Gal(b1-4)[Fuc(a1-3)]GlcNAc
Outline: as §1

[44] = molecular target: Neu5Ac(a2-3)Gal(b1-4)GlcNAc(b1-2)[Neu5Ac(a2-3)Gal(b1-4)GlcNAc(b1-6)]Man(a1-6)[Neu5Ac(a2-3)Gal(b1-4)GlcNAc(b1-2)Man(a1-3)]Man(b1-4)GlcNAc(b1-4)GlcNAc
Outline: as §1

[45] = molecular target: Neu5Ac(a2-3)Gal(b1-4)GlcNAc(b1-2)[Neu5Ac(a2-3)Gal(b1-4)GlcNAc(b1-6)]Man(a1-6)[Neu5Ac(a2-3)Gal(b1-4)GlcNAc(b1-2)Man(a1-3)][GlcNAc(b1-4)]Man(b1-4)GlcNAc(b1-4)GlcNAc
Outline: as §1

[46] = molecular target: Neu5Ac(a2-3)Gal(b1-4)GlcNAc(b1-3)Gal(b1-4)GlcNAc(b1-3)Gal(b1-4)GlcNAc
Outline: as §1

[47] = molecular target: Neu5Ac(a2-3)Gal(b1-4)GlcNAc(b1-6)GalNAc
Outline: as §1

[48] = molecular target: Neu5Ac(a2-3)Gal(b1-4)GlcNAc(b1-6)[Gal(b1-3)]GalNAc
Outline: as §1

[49] = molecular target: Neu5Ac(a2-6)Gal(b1-4)GlcNAc(b1-2)Man(a1-3)[Neu5Ac(a2-6)Gal(b1-4)GlcNAc(b1-2)Man(a1-6)]Man(b1-4)GlcNAc(b1-4)GlcNAc
Outline: as §1

[50] = molecular target: Neu5Ac(a2-6)Gal(b1-4)GlcNAc(b1-2)Man(a1-6)[Gal(b1-4)GlcNAc(b1-2)Man(a1-3)]Man(b1-4)GlcNAc(b1-4)GlcNAc
Outline: as §1

[51] = molecular target: Neu5Ac(a2-6)Gal(b1-4)GlcNAc(b1-3)Gal(b1-4)GlcNAc(b1-3)Gal(b1-4)GlcNAc(b1-2)Man(a1-3)[Neu5Ac(a2-6)Gal(b1-4)GlcNAc(b1-3)Gal(b1-4)GlcNAc(b1-3)Gal(b1-4)GlcNAc(b1-2)Man(a1-6)]GalNAc
Outline: as §1

[52] = molecular target: Neu5Ac(a2-6)Gal(b1-4)GlcNAc(b1-6)[Gal(b1-3)GlcNAc(b1-3)]Gal(b1-4)Glc
Outline: as §1

[53] = molecular target: Neu5Ac(a2-6)GalNAc(b1-4)GlcNAc6S
Outline: as §1

[54] = molecular target: Neu5Ac(a2-8)Neu5Ac(a2-3)Gal(b1-3)GalNAc(b1-4)[Neu5Ac(a2-3)]Gal(b1-4)Glc
Outline: as §1

[55] = molecular target: Neu5Ac(a2-8)Neu5Ac(a2-8)Neu5Ac(a2-3)[GalNAc(b1-4)]Gal(b1-4)Glc
Outline: as §1

[56] = molecular target: Neu5Ac9Ac(a2-6)Gal(b1-4)GlcNAc
Outline: as §1

[57] = molecular target: Neu5Gc(a2-6)Gal(b1-4)GlcNAc
Outline: as §1

[58] = molecular target: Neu5Gc(a2-8)Neu5Gc(a2-3)Gal(b1-4)GlcNAc(b1-3)Gal(b1-4)GlcNAc
Outline: as §1

B1: Gal 4 (Mus musculus), P56470 (protein)
chain: MAYVPAPGYQPTYNPTLPYYQPIPGGLNVGMSVYIQGVASEHMKRFFVNFVVGQDPGSDVAFHFNPRFDGWDKVVFNTLQGGKWGSEERKRSMPFKKGAAFELVFIVLAEHYKVVVNGNPFYEYGHRLPLQMVTHLQVDGDLQLQSINFIGGQPLRPQGPPMMPPYPGPGHCHQQLNSLPTMEGPPTFNPPVPYFGRLQGGLTARRTIIIKGYVPPTGKSFAINFKVGSSGDIALHINPRMGNGTVVRNSLLNGSWGSEEKKITHNPFGPGQFFDLSIRCGLDRFKVYANGQHLFDFAHRLSAFQRVDTLEIQGDVTLSYVQI
glycan array binding signal (z-score) [1]: 4.25 | glycan array binding signal (z-score) [2]: -0.312 | glycan array binding signal (z-score) [3]: -0.196 | glycan array binding signal (z-score) [4]: -0.232 | glycan array binding signal (z-score) [5]: -0.234 | glycan array binding signal (z-score) [6]: -0.199 | glycan array binding signal (z-score) [7]: 2.26 | glycan array binding signal (z-score) [8]: -0.266 | glycan array binding signal (z-score) [9]: 4.51 | glycan array binding signal (z-score) [10]: 6.91 | glycan array binding signal (z-score) [11]: 5.4 | glycan array binding signal (z-score) [12]: 3.27 | glycan array binding signal (z-score) [13]: 4.19 | glycan array binding signal (z-score) [14]: 3.77 | glycan array binding signal (z-score) [15]: 4.64 | glycan array binding signal (z-score) [16]: 4.02 | glycan array binding signal (z-score) [17]: -0.301 | glycan array binding signal (z-score) [18]: -0.234 | glycan array binding signal (z-score) [19]: 4.95 | glycan array binding signal (z-score) [20]: 3.84 | glycan array binding signal (z-score) [21]: -0.228 | glycan array binding signal (z-score) [22]: -0.181 | glycan array binding signal (z-score) [23]: -0.234 | glycan array binding signal (z-score) [24]: -0.176 | glycan array binding signal (z-score) [25]: 4.23 | glycan array binding signal (z-score) [26]: -0.289 | glycan array binding signal (z-score) [27]: -0.171 | glycan array binding signal (z-score) [28]: -0.148 | glycan array binding signal (z-score) [29]: -0.18 | glycan array binding signal (z-score) [30]: -0.272 | glycan array binding signal (z-score) [31]: -0.244 | glycan array binding signal (z-score) [32]: -0.24 | glycan array binding signal (z-score) [33]: -0.278 | glycan array binding signal (z-score) [34]: -0.23 | glycan array binding signal (z-score) [35]: -0.244 | glycan array binding signal (z-score) [36]: -0.255 | glycan array binding signal (z-score) [37]: -0.174 | glycan array binding signal (z-score) [38]: -0.218 | glycan array binding signal (z-score) [39]: -0.23 | glycan array binding signal (z-score) [40]: -0.242 | glycan array binding signal (z-score) [41]: 0.107 | glycan array binding signal (z-score) [42]: -0.205 | glycan array binding signal (z-score) [43]: -0.234 | glycan array binding signal (z-score) [44]: -0.196 | glycan array binding signal (z-score) [45]: -0.338 | glycan array binding signal (z-score) [46]: -0.231 | glycan array binding signal (z-score) [47]: -0.314 | glycan array binding signal (z-score) [48]: -0.228 | glycan array binding signal (z-score) [49]: -0.226 | glycan array binding signal (z-score) [50]: -0.196 | glycan array binding signal (z-score) [51]: -0.294 | glycan array binding signal (z-score) [52]: -0.295 | glycan array binding signal (z-score) [53]: -0.293 | glycan array binding signal (z-score) [54]: -0.247 | glycan array binding signal (z-score) [55]: -0.227 | glycan array binding signal (z-score) [56]: -0.232 | glycan array binding signal (z-score) [57]: -0.231 | glycan array binding signal (z-score) [58]: -0.309
